Laboratory results reported in PubChem BioAssay.
The source made the active and inactive calls.

Columns and labels:
[1] = small molecules captured by biotinylated probe aFSTL3 – biochemical, small-molecule microarray, fluorescence 635/667, stem cell growth factor project, primary screen (AID 1064); details: higher = more signal;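 also: measures binding of the biotinylated anti-FSTL3 antibody to printed compounds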
[2] = binders from COS7 lysate, DM2A8 probe, primary screen, torsin A project, cell lysate, small-molecule microarray, fluorescence 635/667 (AID 1065); details: higher = more signal, COS7 lysate expressing mutant human TOR1A
[3] = small molecules captured by biotinylated probe aFGF2 – biochemical, small-molecule microarray, fluorescence 635/667, stem cell growth factor project, primary screen (AID 1067); details: higher = more signal;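 also: measures binding of biotinylated aFGF2 protein to printed compounds on slides; z-score merges feature fluorescence and signal-to-noise across triplicate slides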
[4] = small molecules captured by biotinylated probe aFGF10 – biochemical, small-molecule microarray, fluorescence 635/667, stem cell growth factor project, primary screen (AID 1071); details: higher = more signal;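 also: score merges 667 nm spot intensity and signal to noise from triplicate slides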
[5] = molecular target: Neurogenic locus notch homolog protein 2 (Homo sapiens) (UniProt Q04721); assay: small molecules binding Notch2 protein – biochemical, small-molecule microarray, 635 nm fluorescence, stem cell growth factors, primary screen (AID 1073); details: higher = more signal
[6] = molecular target: Pro-neuregulin-1, membrane-bound isoform (Homo sapiens) (UniProt Q02297); assay: small molecules binding neuregulin-1 protein – biochemical, small-molecule microarray, fluorescence 635/667, psychiatric disease protein project, primary screen (AID 1075); details: NRG1 binding, 635 nm fluorescence, higher = more signal;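 also: score combines 667 nm spot fluorescence with signal to noise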
[7] = tested on: Neuregulin-1 EGF-like domain; assay: small molecules binding NRG1 EGF domain – biochemical, small-molecule microarray, 635 nm fluorescence, primary screen (AID 1081); details: higher = more signal;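 also: binding of the protein to compounds printed on small-molecule microarray slides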
[8] = FRG1 expression reporter modulators in myotubes – cell-based, C2C12 myotubes, firefly/Renilla luciferase, luminescence, FRG1 inhibition for FSHD, primary screen (AID 1084); details: FRG1 promoter luciferase, higher = more signal, called active from +8 up or from −8 down
[9] = small molecules captured by biotinylated probe aFST – biochemical, small-molecule microarray, fluorescence 635/667, stem cell growth factor project, primary screen (AID 1086); details: higher = more signal;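 also: score merges 667 nm fluorescence with signal-to-noise of each printed compound spot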
[10] = binders of probe aHhip on microarray, primary screen, stem cell growth factor project, biochemical, small-molecule microarray, fluorescence 635/667 (AID 1087); details: higher = more signal;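 also: score merges spot fluorescence at 667nm with spot signal to noise ratio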

Sequence of Neurogenic locus notch homolog protein 2 (Homo sapiens) (Q04721 whole entry, looked up, canonical isoform): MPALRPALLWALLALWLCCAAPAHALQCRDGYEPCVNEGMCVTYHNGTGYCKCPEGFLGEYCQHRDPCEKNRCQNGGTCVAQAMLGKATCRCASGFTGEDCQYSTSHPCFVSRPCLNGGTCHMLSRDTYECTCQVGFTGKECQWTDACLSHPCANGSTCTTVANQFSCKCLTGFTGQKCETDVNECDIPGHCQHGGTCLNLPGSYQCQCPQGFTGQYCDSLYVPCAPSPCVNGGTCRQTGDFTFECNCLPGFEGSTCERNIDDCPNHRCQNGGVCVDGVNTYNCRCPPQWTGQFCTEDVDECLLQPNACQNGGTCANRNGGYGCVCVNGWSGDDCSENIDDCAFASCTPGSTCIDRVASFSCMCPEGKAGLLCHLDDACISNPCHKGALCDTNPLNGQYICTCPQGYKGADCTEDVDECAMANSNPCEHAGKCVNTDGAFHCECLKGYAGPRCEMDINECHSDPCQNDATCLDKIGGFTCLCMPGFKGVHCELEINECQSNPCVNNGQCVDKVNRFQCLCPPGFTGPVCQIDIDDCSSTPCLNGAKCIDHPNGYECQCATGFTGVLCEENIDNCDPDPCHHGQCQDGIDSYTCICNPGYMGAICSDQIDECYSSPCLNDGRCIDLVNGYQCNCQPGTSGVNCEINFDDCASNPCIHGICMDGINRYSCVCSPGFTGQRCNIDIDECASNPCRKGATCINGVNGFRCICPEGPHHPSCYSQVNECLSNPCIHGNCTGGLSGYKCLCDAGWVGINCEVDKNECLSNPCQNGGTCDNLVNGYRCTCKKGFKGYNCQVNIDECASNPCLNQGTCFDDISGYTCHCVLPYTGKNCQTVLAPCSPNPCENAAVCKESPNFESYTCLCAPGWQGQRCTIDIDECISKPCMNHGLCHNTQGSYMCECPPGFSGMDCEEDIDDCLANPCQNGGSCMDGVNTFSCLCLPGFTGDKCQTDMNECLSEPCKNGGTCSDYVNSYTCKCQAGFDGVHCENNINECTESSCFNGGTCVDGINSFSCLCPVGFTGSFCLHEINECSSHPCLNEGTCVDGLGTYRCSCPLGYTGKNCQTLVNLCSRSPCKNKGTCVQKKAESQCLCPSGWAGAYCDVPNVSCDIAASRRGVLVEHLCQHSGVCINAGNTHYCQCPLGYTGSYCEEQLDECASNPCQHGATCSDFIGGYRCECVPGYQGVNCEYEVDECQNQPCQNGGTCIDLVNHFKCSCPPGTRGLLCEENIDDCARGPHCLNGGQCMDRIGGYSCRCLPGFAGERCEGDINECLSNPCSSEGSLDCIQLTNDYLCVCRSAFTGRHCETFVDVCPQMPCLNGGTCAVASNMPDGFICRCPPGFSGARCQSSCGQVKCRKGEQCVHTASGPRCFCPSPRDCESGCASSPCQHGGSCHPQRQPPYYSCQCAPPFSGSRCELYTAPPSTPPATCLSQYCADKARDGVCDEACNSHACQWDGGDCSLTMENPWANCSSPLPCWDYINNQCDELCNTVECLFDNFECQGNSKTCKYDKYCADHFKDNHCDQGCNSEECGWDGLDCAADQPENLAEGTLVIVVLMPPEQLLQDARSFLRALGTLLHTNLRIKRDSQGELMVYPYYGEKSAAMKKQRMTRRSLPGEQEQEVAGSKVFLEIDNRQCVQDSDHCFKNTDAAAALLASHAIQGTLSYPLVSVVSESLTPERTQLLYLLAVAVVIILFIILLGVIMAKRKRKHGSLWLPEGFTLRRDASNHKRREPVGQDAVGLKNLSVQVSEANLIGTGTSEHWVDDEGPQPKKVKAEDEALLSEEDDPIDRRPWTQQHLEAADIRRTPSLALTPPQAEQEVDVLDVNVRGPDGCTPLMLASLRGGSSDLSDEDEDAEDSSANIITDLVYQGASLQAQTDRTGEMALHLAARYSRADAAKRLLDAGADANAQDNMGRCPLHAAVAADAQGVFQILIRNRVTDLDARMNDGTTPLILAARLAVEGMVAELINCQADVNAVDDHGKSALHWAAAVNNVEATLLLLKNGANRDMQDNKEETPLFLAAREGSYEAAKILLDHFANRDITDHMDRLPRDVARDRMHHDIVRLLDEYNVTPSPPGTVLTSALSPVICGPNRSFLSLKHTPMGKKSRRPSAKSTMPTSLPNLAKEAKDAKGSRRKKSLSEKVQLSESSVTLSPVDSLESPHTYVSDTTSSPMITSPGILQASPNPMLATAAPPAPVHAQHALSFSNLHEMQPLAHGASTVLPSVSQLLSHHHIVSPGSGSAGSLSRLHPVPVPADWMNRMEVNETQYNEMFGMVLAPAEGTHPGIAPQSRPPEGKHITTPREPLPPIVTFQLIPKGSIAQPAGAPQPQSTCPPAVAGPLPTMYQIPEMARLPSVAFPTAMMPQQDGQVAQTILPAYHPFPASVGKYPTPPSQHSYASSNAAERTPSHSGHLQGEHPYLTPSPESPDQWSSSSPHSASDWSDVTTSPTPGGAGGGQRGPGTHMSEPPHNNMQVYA
Sequence of Pro-neuregulin-1, membrane-bound isoform (Homo sapiens) (Q02297 whole entry, looked up, the tested form may be a part, canonical isoform): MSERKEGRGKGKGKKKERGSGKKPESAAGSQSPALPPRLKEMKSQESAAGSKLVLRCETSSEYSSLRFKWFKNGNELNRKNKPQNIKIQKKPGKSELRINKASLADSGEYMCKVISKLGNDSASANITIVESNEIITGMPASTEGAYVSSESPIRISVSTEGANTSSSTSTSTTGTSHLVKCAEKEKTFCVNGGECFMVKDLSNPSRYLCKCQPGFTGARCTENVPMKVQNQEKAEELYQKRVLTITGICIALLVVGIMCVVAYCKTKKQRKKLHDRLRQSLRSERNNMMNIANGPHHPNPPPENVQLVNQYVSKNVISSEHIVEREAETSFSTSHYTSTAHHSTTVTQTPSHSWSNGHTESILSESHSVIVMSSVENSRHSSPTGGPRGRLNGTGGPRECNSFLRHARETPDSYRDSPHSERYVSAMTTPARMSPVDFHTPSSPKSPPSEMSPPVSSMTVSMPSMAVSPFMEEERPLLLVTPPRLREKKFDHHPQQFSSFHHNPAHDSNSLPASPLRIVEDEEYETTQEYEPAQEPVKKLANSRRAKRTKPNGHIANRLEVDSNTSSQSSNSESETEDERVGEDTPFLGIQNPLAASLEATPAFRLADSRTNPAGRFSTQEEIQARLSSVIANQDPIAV

| SMILES | composite z-score [1] | composite z-score [2] | composite z-score [3] | composite z-score [4] | composite z-score [5] | composite z-score [6] | composite z-score [7] | z-score [8] | composite z-score [9] | composite z-score [10] |
| --- | --- | --- | --- | --- | --- | --- | --- | --- | --- | --- |
| CC(C)C(CO)N1C(=O)[C@@H]2[C@H]3C(=O)OCC=C[C@H]3OC23C=CCN(c2ccc4ccccc4c2)C(=O)[C@@H]13 (stereo not given in full) | 0.316 | -0.377 | -0.169 | -0.134 | -1.13 | 0.187 | -0.111 | 0.125 (inactive) | -0.527 | 0.0373 |
| O=C1C2C=CC(C(O)CCc3ccccc3)N(Nc3ccccc3)C2C(=O)N1c1ccccc1 (stereo not given) | 0.572 | 1.83 | 0.288 | 0.83 | 1.61 | 2.09 | 1.22 | 0.0878 (inactive) | 1.15 | -0.0645 |
| C=CCOC(=O)[C@@H]1[C@H]2C(=O)O[C@H](c3ccccc3)[C@H](c3ccccc3)N2[C@H](c2ccc(OCCOC(=O)[C@H]3C[C@H]4C(=O)N[C@@H](CCCC[N+](C)(C)C)C(=O)N4[C@H]3c3cccc(OCCO)c3)cc2)[C@@]12C(=O)Nc1ccc(I)cc12 | -0.542 | 0.391 | -0.0824 | 0.651 | 0.827 | -0.306 | 1.17 | 0.179 (inactive) | 0.166 | 0.154 |
| CN(C)CCCCNC(=O)[C@@H]1C[C@@H]2C(=O)N[C@@H](CCCCN)C(=O)N2[C@@H]1c1cccc(OCCO)c1 | 1.24 | -0.719 | -0.138 | -0.347 | -0.573 | 2.07 | 1.3 | 3.31 (inactive) | 0.145 | 0.424 |
| O=C1C2C=CC(C(O)c3ccc(Br)cc3)N(n3cnnc3)C2C(=O)N1Cc1ccccc1 (stereo not given) | -0.0627 | 0.52 | 0.0488 | 0.533 | 1.3 | 0.0603 | 0.722 | 0.258 (inactive) | 0.549 | 0.134 |
| CCN(CC)c1ccc(N2CC=CC34O[C@@H]5C=CCCOC(=O)C5[C@H]3C(=O)N(CCCO)[C@@H]4C2=O)cc1 (stereo not given in full) | -0.0768 | -0.288 | -0.158 | -0.332 | -0.816 | -0.613 | -0.0612 | -0.306 (inactive) | -0.177 | -0.134 |
| C[N+](C)(C)CCCCNC(=O)[C@H]1C[C@H]2C(=O)N3CCC[C@H]3C(=O)N2[C@H]1c1ccc(O)cc1 | -0.32 | 0.799 | -0.12 | 1.15 | 0.534 | -0.0852 | 1.34 | 1.42 (inactive) | 0.446 | 0.176 |
| CC(C)(C)OC(=O)CC[C@]1(C(=O)NCC(O)CO)N=C(c2ccc(OCCCO)cc2)O[C@H]1c1ccccc1CN=[N+]=[N-] (stereo not given in full) | 1.32 | 2.46 | 0.314 | 0.922 | 1.68 | 2.09 | 0.722 | 2.4 (inactive) | 1.68 | -0.0024 |
| O=S(=O)(NCCCO)c1ccc(Br)cc1 | -0.109 | 1.04 | -0.112 | 0.209 | 0.433 | 1.07 | 1.07 | -1.91 (inactive) | 0.14 | -0.226 |
| COC(=O)[C@@]1(Cc2ccc(OC)cc2)[C@H]2c3cc(C(=O)N4CCCC4)n(CCN4CCOCC4)c3C[C@H]2CN1C(=O)c1ccccc1 | 2.56 | 0.553 | 1.01 | 1.47 | 1.59 | 2.23 | 1.37 | 0.877 (inactive) | 2.71 | 3.48 |
| O=C1NC(=O)C2C1C=CC(C(O)c1cccs1)N2Nc1ccccn1 (stereo not given) | 0.151 | -0.133 | 0.0094 | 0.692 | 1.14 | 0.689 | 0.877 | 0.304 (inactive) | 0.282 | -0.188 |
| C=CCOC(=O)[C@H]1[C@@H]2C(=O)O[C@@H](c3ccccc3)[C@@H](c3ccccc3)N2[C@@H](c2ccc(OCCOC(=O)[C@H]3C[C@H]4C(=O)N[C@@H](CCCC[N+](C)(C)C)C(=O)N4[C@H]3c3ccc(O)cc3)cc2)[C@]12C(=O)Nc1ccccc12 | 0.104 | 0.154 | -0.1 | 0.276 | 0.193 | 0.06 | 1.09 | 0.131 (inactive) | 0.357 | -0.608 |
| CO[C@H]1O[C@H](CO)[C@@H](OC(=O)Nc2ccccc2-c2ccccc2)[C@H](OC(=O)Nc2ccccc2-c2ccccc2)[C@H]1OC(=O)Nc1ccccc1-c1ccccc1 | -0.0136 | 1.68 | 0.17 | 1.17 | 1.4 | 0.885 | 1.42 | 0.849 (inactive) | 0.374 | 0.245 |
| C=C(CCCC)C(=O)CC[C@H](OC(C)=O)c1ccc(CO)o1 | -0.282 | 0.0494 | -0.0985 | -0.0414 | -0.366 | -0.119 | 0.798 | -0.463 (inactive) | -0.402 | -0.0994 |
| COCCCNC(=O)[C@@]1(Sc2ccc(C)cc2)CC(=O)N(Cc2ccccc2)[C@@H]1c1ccc(CO)cc1 | 0.178 | 0.685 | 0.0431 | 0.738 | -0.774 | 0.505 | -0.233 | -1.53 (inactive) | -0.217 | 0.0347 |
| C=CCN1C(=O)[C@@]2(O[C@@H](CCO)[C@H]([Si](C)(C)c3ccc(OC)cc3)[C@H]2C)c2cc(N3C(=O)COc4ccccc43)ccc21 | -0.351 | 0.28 | -0.0293 | 1.02 | 0.227 | 1.02 | 0.746 | -1.54 (inactive) | 0.975 | -0.358 |
| C=CCNC(=O)[C@@H]1[C@H]2C(=O)O[C@H](c3ccccc3)[C@H](c3ccccc3)N2[C@H](c2ccccc2OCCO)[C@@]12C(=O)N(C(=O)OCCOC)c1ccc(C#CCC(C(=O)OC)C(=O)OC)cc12 | 2.39 | 0.691 | 0.605 | 1.16 | 1.6 | 2.26 | 1.31 | 0.847 (inactive) | 3.09 | 0.856 |

| SMILES | composite z-score [1] | composite z-score [2] | composite z-score [3] | composite z-score [4] | composite z-score [5] | composite z-score [6] | composite z-score [7] | z-score [8] | composite z-score [9] | composite z-score [10] |
| --- | --- | --- | --- | --- | --- | --- | --- | --- | --- | --- |
| O=C(NCCN1CCOCC1)[C@@H]1c2ccccc2C(=O)N(Cc2cc(F)cc(C(F)(F)F)c2)[C@H]1c1ccc(CO)cc1 | -0.0058 | 1.09 | -0.188 | -0.71 | -0.987 | 1.25 | 0.591 | -0.0497 (inactive) | -0.234 | -0.199 |
| Cc1ccc(S(=O)(=O)N2CC(C(=O)O)=CCC2c2ccccc2)cc1 (stereo not given) | 0.578 | -0.0007 | -0.0128 | 0.118 | -0.0631 | -0.0288 | -0.11 | -1.03 (inactive) | -0.513 | -0.204 |
| O=C(NCC(O)CO)[C@@]1(Cc2ccccc2)COC(c2ccc(OCCCO)cc2)=N1 (stereo not given in full) | 0.213 | -0.0995 | -0.083 | 0.138 | -0.0908 | 0.736 | 0.698 | 0.518 (inactive) | 0.112 | -0.12 |
| COc1ccc([Si](C)(C)[C@@H]2[C@@H](CCn3cc([C@H](O)c4ccccc4)nn3)O[C@]3(C(=O)N(C)c4ccccc43)[C@H]2C)cc1 | -0.266 | 0.356 | -0.0468 | 0.181 | 0.0572 | 0.0939 | 0.448 | -1.31 (inactive) | -0.108 | -0.391 |
| O=C1O[C@@H](c2ccccc2)[C@@H](c2ccccc2)N2[C@@H](c3ccc(O)cc3)[C@]3(C(=O)Nc4ccccc43)[C@@H](C(=O)N3CCCCCCC3)[C@H]12 | 3.65 | 1.15 | 0.937 | 0.525 | 0.519 | 2.22 | 1.35 | -4.16 (inactive) | 2.99 | 1.07 |
| O=C1OCCC=C[C@H]2OC34C=CCN(c5ccc6ccccc6c5)C(=O)[C@H]3N(CCCCCCO)C(=O)[C@@H]4C12 (stereo not given in full) | 0.366 | 0.79 | -0.143 | -0.367 | -0.834 | 2.03 | 0.193 | 1.66 (inactive) | -0.514 | -0.546 |
| O=C1c2ccccc2[C@@]2(Cc3ccccc3N(Cc3ccccc3)C2=O)[C@H](c2ccc(CO)cc2)N1Cc1ccccc1C(F)(F)F | 0.178 | -1.44 | -0.083 | -0.236 | -0.233 | 0.363 | 0.114 | -0.366 (inactive) | -0.0954 | -0.125 |
| O=C1OCC=C[C@H]2OC34C=CCN(c5ccc6ccccc6c5)C(=O)[C@H]3N(CCO)C(=O)[C@@H]4[C@@H]12 (stereo not given in full) | 0.982 | -2.22 | -0.166 | -0.361 | -1.4 | 1.7 | 1.39 | 1.18 (inactive) | -0.127 | -0.27 |
| C=C(CCCC)/C(=C/C[C@H](OC(C)=O)c1ccc(CO)o1)c1cc(C(=O)OC)ccc1OC | -0.509 | -0.296 | -0.0333 | 0.525 | -0.0467 | 0.714 | 0.888 | -0.313 (inactive) | 0.439 | -0.0618 |
| O=[N+]([O-])c1ccc(C[n+]2ccc(CCCO)cc2)o1 | 0.138 | 0.218 | 0.0609 | 0.758 | 1.53 | 0.856 | 1.29 | 0.472 (inactive) | 0.181 | 0.251 |
| COC(=O)[C@@]1(Cc2ccc(OC)cc2)[C@H]2c3cc(C(=O)N(C)C)n(Cc4ccc(OC)c(OC)c4)c3C[C@H]2CN1C(=O)c1ccccc1 | 0.42 | 0.796 | -0.0824 | 0.336 | 1.73 | 1.86 | 1.28 | 0.889 (inactive) | 1.39 | 0.525 |
| CC(=O)N1Cc2ccccc2C[C@@]2(N=C(c3ccc(OCCCO)cc3)O[C@H]2c2ccccc2)C1=O | 0.136 | 0.0287 | 0.0933 | 0.145 | 1.09 | 1.54 | 1.31 | -3.53 (inactive) | 1.55 | -0.393 |
| CC(C)(C)OC(=O)CC[C@@]1(C(=O)N2CCOCC2)N=C(c2ccc(OCCCO)cc2)O[C@@H]1c1ccccc1N=[N+]=[N-] | 0.0033 | 1.13 | 0.213 | 0.883 | 1.43 | 1.75 | 1.29 | 0.97 (inactive) | 1.57 | 0.142 |
| COC(=O)[C@@]1(Cc2ccccc2)[C@H]2c3cc(C(=O)N(C)C)n(Cc4ccccc4)c3C[C@H]2CN1C(=O)c1ccccc1 | 0.0252 | -0.705 | 0.274 | 0.747 | 1.67 | 0.614 | 1.26 | 0.273 (inactive) | 0.856 | 0.896 |
| C=CC[C@@]1(C(=O)NCCN2CCOCC2)N=C(c2ccc(OCCCO)cc2)O[C@@H]1c1ccccc1CN=[N+]=[N-] | 1 | 0.812 | -0.0524 | 0.455 | 0.674 | 1.26 | 1.29 | -0.484 (inactive) | 1.65 | 0.0989 |
| C=CCC(OC(C)=O)[C@@H]1[C@@H](N(Cc2cc3ccccc3o2)C(=O)c2ccc(-c3ccccc3)cc2)c2cc(OCCCO)ccc2N1C(=O)Cc1ccc2ccccc2c1 (stereo not given in full) | 0.179 | -0.499 | -0.0428 | 0.101 | -0.14 | -0.0892 | -0.5 | -1.28 (inactive) | 0.261 | 0.17 |
